In PubChem BioAssay (NCATS):
Values without a mark were called inactive. Inconclusive results are not listed. Where a call stands in place of a potency, no number is given. Activity calls are given as the source filed them. Unless noted, calls come from the whole dose curve; as a rule, active = well fitted curve in the direction sought with a large enough effect; inconclusive = small, poorly fitted or top-dose-only effect, or another doubt; inactive = no such curve, though single readings can be large; an effect the other way counts as inactive or inconclusive.

How the values were obtained:
[1] = target: Lysosomal acid glucosylceramidase (Homo sapiens) (UniProt P04062); experiment: Glucocerebrosidase-p2 (AID 348; in the data active = potency below about 10 µM; note: potency is the fitted concentration of half-maximal effect); details: purified GBA, blue fluorogenic substrate, 40 min
Chain of Lysosomal acid glucosylceramidase (Homo sapiens) (P04062 whole entry, looked up): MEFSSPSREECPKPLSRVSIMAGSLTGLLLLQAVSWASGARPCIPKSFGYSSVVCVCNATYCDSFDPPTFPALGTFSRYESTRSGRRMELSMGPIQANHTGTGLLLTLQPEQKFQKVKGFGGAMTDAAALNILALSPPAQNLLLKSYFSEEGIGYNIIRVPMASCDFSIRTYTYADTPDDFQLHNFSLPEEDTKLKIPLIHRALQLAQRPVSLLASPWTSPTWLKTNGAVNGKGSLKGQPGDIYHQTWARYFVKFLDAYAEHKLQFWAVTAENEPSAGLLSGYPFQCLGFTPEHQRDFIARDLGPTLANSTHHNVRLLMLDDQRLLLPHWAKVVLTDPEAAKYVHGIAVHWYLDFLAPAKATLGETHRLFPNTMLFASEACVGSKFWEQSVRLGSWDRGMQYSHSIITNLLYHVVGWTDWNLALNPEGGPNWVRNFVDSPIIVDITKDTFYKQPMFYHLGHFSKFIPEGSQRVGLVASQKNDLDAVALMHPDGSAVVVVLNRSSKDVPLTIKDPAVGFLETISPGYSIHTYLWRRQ
Outline: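 Normal human glucocerebrosidase (0.2 nM) with blue fluorogenic substrate (80 uM final) in citrate/phosphate pH 5.9 with 10mM sodium taurocholate, 0.01% tween-20; 40 min RT, NaOH/glycine stop; fluorescence Ex 365/Em 440; AC50 from a titration from 0.6 nM upwards.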

[2] = AP1 Signaling Pathway (AID 357; active = well fitted curve in either direction with a large enough effect, not every such curve was filed as active); details: ME-180 AP-1-bla reporter, EGF-induced, beta-lactamase ratio, 5 h; at 7.69 µM (top of the series) unless noted
Outline: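 AP-1-bla ME-180 cells with beta-lactamase reporter under AP-1 response element, stimulated with EC50 EGF; compounds titrated, 5 hours at 37 degrees Celsius. CCF4 read at 460/530 nm ratio; positive and negative modulators judged by AC50.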

[3] = target: Cytochrome P450 1A2 (Homo sapiens) (UniProt P05177); experiment: p450-cyp1a2 (AID 410; calls by dose curve; note: potency is the fitted concentration of half-maximal effect); details: recombinant CYP1A2, luciferin-ME demethylation, luminescence; series mostly up to 57 µM
Chain of Cytochrome P450 1A2 (Homo sapiens) (P05177 whole entry, looked up): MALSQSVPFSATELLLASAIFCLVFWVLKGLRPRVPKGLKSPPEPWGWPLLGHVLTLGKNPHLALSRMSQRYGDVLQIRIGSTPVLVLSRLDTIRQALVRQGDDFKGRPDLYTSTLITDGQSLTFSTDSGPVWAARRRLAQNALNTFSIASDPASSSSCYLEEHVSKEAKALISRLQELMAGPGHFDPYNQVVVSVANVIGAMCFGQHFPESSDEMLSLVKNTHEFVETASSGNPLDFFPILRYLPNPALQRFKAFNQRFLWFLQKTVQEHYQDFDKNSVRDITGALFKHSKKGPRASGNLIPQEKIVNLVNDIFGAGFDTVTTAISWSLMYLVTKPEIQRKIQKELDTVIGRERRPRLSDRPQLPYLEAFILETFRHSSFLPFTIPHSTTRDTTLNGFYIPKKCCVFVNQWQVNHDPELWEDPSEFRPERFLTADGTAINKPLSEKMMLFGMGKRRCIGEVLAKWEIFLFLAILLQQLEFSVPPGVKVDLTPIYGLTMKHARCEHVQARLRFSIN
Outline: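 20nM CYP1A2, 100uM Luciferin-ME (=Km), 100mM KPO4; cpd 10 min RT; +NADPH regen, 60 min RT; stop/detect 20 min; luminescence. Normalized to furafylline 57 uM = full inhibition.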

[4] = NFAT Signaling Pathway (AID 444; active = well fitted curve in either direction with a large enough effect, not every such curve was filed as active;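 note: carbachol stimulus at about its EC50 of 1 µM final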); details: Jurkat NFAT-bla M1, carbachol, beta-lactamase ratio, 5 h; at 7.69 µM (top of the series) unless noted
Outline: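 Jurkat cells carrying an NFAT-driven β-lactamase reporter and co-transfected muscarinic M1 receptor were treated with compound plus carbachol (1 uM final, an EC50 level) for 5 h at 37 °C. CCF4 loading followed for 1 h at RT; 460/530 nm ratio gave %activity.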

[5] = Stat Signaling Pathway (AID 446; active = well fitted curve in either direction with a large enough effect, not every such curve was filed as active;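 note: ME-180 cervical cancer cells given 40 pM IL-6 alongside compound; SIE-controlled beta-lactamase reporter measured as 460/530 nm FRET emission ratio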); details: ME-180 (cervical carcinoma) SIE beta-lactamase reporter, IL-6 stimulated, 5 h; at 7.69 µM (top of the series) unless noted
Outline: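 Overnight-plated ME-180 cells bearing a STAT Inducible Element beta-lactamase reporter; 5 h co-exposure to compound and 40 pM IL-6; values normalized to 300 pM IL-6 and 125 nM JAK inhibitor controls.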

[6] = target: Glucocorticoid receptor (Homo sapiens) (UniProt P04150); experiment: GR-GFP Redistribution (AID 450;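 active = compounds whose dose series gives a full or clear partial fitted curve of increased nuclear translocation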; note: potency is the fitted concentration of half-maximal effect); details: U2OS GR-GFP nuclear translocation, laser cytometry, 2 h
Chain of Glucocorticoid receptor (Homo sapiens) (P04150 whole entry, looked up, the tested form may be a part): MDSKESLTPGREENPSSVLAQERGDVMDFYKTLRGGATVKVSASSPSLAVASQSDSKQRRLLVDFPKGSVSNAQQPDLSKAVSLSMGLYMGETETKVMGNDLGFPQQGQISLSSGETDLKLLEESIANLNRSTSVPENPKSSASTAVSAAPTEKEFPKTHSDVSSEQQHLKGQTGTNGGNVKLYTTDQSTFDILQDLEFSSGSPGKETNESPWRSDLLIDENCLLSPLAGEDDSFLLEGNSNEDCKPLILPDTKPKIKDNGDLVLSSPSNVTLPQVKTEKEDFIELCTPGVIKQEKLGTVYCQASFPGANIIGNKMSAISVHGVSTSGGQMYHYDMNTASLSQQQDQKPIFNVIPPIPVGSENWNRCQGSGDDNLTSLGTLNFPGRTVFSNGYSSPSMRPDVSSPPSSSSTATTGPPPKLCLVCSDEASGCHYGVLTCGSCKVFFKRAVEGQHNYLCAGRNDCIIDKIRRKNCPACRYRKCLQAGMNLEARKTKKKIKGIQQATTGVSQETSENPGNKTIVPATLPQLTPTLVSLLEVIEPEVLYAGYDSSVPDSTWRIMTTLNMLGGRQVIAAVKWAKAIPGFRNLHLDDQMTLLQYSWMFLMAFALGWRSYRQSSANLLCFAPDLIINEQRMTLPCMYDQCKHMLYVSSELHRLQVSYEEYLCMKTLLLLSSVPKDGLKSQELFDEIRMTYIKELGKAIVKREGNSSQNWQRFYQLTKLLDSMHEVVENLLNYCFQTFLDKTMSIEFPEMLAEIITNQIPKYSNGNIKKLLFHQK

[7] = target: Glucocorticoid receptor (Homo sapiens) (UniProt P04150); experiment: GR-EFC Redistribution (AID 451; calls by dose curve; note: potency is the fitted concentration of half-maximal effect); details: CHO-K1 GR-EFC translocation, beta-gal luminescence, 2 h
Outline: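 CHO-K1 cells stably expressing nuclear-localized β-gal enzyme acceptor and GR fused C-terminally to the enzyme donor fragment; ligand-driven nuclear translocation restores β-gal by complementation. Compounds titrated up to 46 uM final, 2 h at 37 °C; luminescence read.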

[8] = target: Mitogen-activated protein kinase 10 (Mus musculus) (UniProt Q61831); experiment: JNK3 AlphaScreen Assay (AID 530; active = well fitted curve in either direction with a large enough effect, not every such curve was filed as active;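 note: kinase came from lysate of stimulated human HepG2 cells; signal reports phosphorylation of biotinylated GST-cJun 1-79 at Ser73 with 10 µM ATP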); details: JNK3 lysate, c-Jun phosphorylation; series mostly up to 57.1 µM
Outline: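 Biotinylated GST-cJun(1-79) served as substrate for JNK3 in HepG2 lysates stimulated with IL-1beta and TNF-alpha. ATP was 10 uM final, pH 7.6. Ser73 phosphorylation was quantified by AlphaScreen (680 nm excitation).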

[9] = target: 3',5'-cyclic-AMP phosphodiesterase 4B (Homo sapiens) (UniProt Q07343); experiment: qHTS Assay for Inhibitors of PDE-IV (AID 607; active = well fitted activation curve with a large enough effect in the main read-out, with a control signal flat, not every such curve was filed as active); details: HEK293 ACTOne CNG channel cells, membrane potential fluorescence; series mostly up to 22.9 µM
Chain of 3',5'-cyclic-AMP phosphodiesterase 4B (Homo sapiens) (Q07343 whole entry, looked up): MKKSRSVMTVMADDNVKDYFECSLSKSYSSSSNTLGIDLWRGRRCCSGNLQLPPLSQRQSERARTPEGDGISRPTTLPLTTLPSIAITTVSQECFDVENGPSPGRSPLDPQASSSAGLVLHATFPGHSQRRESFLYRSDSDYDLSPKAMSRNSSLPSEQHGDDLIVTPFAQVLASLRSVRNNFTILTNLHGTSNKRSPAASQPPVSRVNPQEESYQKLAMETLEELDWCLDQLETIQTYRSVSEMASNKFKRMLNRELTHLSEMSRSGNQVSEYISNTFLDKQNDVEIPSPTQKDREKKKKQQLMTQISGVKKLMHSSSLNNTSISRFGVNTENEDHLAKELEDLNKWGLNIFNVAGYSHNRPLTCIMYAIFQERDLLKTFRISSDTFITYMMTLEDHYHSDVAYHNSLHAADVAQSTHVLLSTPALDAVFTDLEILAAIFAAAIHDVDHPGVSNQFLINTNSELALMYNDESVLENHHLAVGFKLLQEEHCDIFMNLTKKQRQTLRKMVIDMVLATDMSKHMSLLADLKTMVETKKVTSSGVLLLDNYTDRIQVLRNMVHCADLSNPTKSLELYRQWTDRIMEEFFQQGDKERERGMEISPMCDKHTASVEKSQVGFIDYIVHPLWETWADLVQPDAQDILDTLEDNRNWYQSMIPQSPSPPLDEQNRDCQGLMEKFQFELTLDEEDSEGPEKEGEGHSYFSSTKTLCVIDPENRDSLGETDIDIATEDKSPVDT
Outline: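 Live HEK293 cells with a modified cyclic nucleotide-gated (CNG) channel report intracellular cAMP via membrane-potential dye fluorescence (ex 535/em 590 nm). Endogenous PDE-IV was targeted. Compounds were tested at up to 22.9 uM final; RO 20-1724 100 uM served as control.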

[10] = target: Cytochrome P450 3A4 (Homo sapiens) (UniProt P08684); experiment: qHTS Assay for Inhibitors and Substrates of Cytochrome P450 3A4 (AID 884); details: recombinant CYP3A4, Luciferin-PPXE luminescence; series mostly up to 57.1 µM; note: potency is the fitted concentration of half-maximal effect; nearly all actives have a fitted effect of over 50% in size
Outline: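 Luminescent readout of luciferin produced by CYP3A4 (20 nM) dealkylation of Luciferin-PPXE, 25 uM (its KM). NADPH-driven reaction ran 60 min at RT after 10 min compound preincubation; data scaled to 57 uM ketoconazole as 100% inhibition.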

[11] = target: Cytochrome P450 3A4 (Homo sapiens) (UniProt P08684); experiment: qHTS Assay for Activators of Cytochrome P450 3A4 (AID 885); details: recombinant CYP3A4, Luciferin-PPXE luminescence, 60 min; series mostly up to 57.1 µM; note: nearly all actives have a fitted effect of over 65% in size
Outline: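 Using 20nM recombinant human CYP3A4 in potassium phosphate (200mM), substrate Luciferin-PPXE at 25uM, luminescent luciferin detection followed a 60-min RT NADPH reaction; data scaled to 57 uM ketoconazole.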

[12] = Primary qHTS for small molecule stabilizers of the endoplasmic reticulum resident proteome: Secreted ER Calcium Modulated Protein (SERCaMP) assay (AID 1508630); details: SH-SY5Y GLuc-SERCaMP (Gaussia luciferase released on ER calcium loss) secretion, thapsigargin, luminescence; series mostly up to 38.4 µM
Outline: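 The SH-SY5Y reporter protocol was run at 3 concentrations up to 38.3 uM (primary) or 11 concentrations (follow-up): 16 h compound, 100 nM thapsigargin for 4 h, then extracellular luciferase luminescence.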

[13] = target: Rap guanine nucleotide exchange factor 3 (Homo sapiens) (UniProt O95398); experiment: Confirmatory qHTS for antagonist of cAMP-regulated guanine nucleotide exchange factor 3 (EPAC1) (AID 1645880); details: EPAC1 Rap1B-BODIPY-GDP exchange, fluorescence; series mostly up to 115 µM; note: nearly all actives have a fitted effect of over 55% in size; note: potency is the fitted concentration of half-maximal effect
Outline: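 Released BODIPY-GDP fluoresces less than Rap1-bound BODIPY-GDP; the signal is followed at 480/540 nm at 5-min intervals over 30 min, after 5 min at room temperature. Reactions contain 100 nM EPAC1, 250 nM RAP1B-BODIPY-GDP and 50 uM GDP; results are normalized to ATA and DMSO.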

[14] = target: Rap guanine nucleotide exchange factor 3 (Homo sapiens) (UniProt O95398); experiment: Confirmatory qHTS for agonist of cAMP-regulated guanine nucleotide exchange factor 3 (EPAC1) (AID 1645881); details: EPAC1 Rap1B BODIPY-GDP exchange fluorescence; series mostly up to 154 µM; note: nearly all actives have a fitted effect of over 75% in size; note: potency is the fitted concentration of half-maximal effect;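 for activation: EPAC1 catalysed release of BODIPY-GDP from Rap1B seen as fluorescence loss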
[15] = target: Rap guanine nucleotide exchange factor 4 (Homo sapiens) (UniProt Q8WZA2); experiment: Confirmatory qHTS for antagonist of cAMP-regulated guanine nucleotide exchange factor 4 (EPAC2) (AID 1645885); details: EPAC2 Rap1B-BODIPY-GDP exchange fluorescence, biochemical; series mostly up to 114 µM; note: nearly all actives have a fitted effect of over 25% in size; note: potency is the fitted concentration of half-maximal effect
Chain of Rap guanine nucleotide exchange factor 4 (Homo sapiens) (Q8WZA2 whole entry, looked up): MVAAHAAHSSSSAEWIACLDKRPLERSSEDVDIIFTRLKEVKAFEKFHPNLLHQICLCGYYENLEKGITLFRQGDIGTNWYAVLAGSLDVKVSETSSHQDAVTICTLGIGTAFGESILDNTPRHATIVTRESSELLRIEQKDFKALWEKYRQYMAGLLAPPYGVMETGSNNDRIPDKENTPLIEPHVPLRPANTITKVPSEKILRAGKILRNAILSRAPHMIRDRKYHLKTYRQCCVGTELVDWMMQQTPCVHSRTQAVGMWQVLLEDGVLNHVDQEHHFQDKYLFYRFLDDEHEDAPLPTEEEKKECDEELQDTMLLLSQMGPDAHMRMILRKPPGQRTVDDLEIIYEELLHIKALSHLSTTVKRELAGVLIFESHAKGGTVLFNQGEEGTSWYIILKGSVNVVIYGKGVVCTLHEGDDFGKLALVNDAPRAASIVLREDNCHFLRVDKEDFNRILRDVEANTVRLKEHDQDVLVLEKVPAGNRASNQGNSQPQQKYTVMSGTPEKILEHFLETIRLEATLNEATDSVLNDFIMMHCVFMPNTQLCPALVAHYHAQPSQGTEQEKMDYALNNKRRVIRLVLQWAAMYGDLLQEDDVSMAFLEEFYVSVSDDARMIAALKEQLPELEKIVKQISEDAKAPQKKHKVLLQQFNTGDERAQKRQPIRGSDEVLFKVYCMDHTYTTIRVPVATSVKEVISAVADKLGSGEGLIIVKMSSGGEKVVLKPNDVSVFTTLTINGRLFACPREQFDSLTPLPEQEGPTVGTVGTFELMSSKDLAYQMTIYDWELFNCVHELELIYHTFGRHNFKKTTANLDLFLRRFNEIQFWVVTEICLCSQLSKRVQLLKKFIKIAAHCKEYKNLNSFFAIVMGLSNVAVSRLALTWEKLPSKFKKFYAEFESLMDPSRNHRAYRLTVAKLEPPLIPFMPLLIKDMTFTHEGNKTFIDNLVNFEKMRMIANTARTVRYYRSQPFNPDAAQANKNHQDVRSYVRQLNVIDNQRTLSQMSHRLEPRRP

[16] = target: Dual specificity protein kinase CLK4 (Homo sapiens) (UniProt Q9HAZ1); experiment: qHTS Assay for Inhibitors of CDC-like Kinase 4 (Kinase-Glo Assay) (AID 1770); details: recombinant Clk4, Kinase-Glo ATP depletion luminescence; series mostly up to 66.7 µM; note: nearly all actives have a fitted effect of over 65% in size; note: potency is the fitted concentration of half-maximal effect
Chain of Dual specificity protein kinase CLK4 (Homo sapiens) (Q9HAZ1 whole entry, looked up): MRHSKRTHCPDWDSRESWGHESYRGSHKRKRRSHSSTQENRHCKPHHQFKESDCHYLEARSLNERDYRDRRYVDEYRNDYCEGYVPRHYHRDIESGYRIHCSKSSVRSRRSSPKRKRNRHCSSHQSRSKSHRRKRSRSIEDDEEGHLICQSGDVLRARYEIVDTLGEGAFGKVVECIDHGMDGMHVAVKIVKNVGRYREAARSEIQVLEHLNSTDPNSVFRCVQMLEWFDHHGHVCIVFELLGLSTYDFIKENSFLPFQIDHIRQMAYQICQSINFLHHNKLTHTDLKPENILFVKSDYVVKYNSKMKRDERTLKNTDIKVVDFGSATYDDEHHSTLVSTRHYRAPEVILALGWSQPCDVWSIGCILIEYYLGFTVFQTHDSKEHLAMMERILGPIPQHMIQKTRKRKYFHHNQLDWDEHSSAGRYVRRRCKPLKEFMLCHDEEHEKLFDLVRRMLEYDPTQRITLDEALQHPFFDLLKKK
Outline: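 Recombinant human Clk4 (25 nM) phosphorylated RS repeat peptide (100 uM) with 1 uM ATP in Tris pH 7.5/MgCl2/EGTA/DTT/Triton buffer for 4.5 h at room temperature. Residual ATP was quantified by Kinase-Glo luciferase luminescence.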

[17] = target: Dual specificity protein kinase CLK4 (Homo sapiens) (UniProt Q9HAZ1); experiment: qHTS Assay for Inhibitors of CDC-like Kinase 4 (ADP-FP Assay) (AID 1795); details: Transcreener ADP fluorescence polarization; series mostly up to 50 µM; note: nearly all actives have a fitted effect of over 60% in size; note: potency is the fitted concentration of half-maximal effect
Outline: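 Recombinant human Clk4 (6.25 nM) phosphorylated RS repeat peptide (100 uM) with 1 uM ATP in Tris pH 7.5/MgCl2/EGTA/DTT/Triton buffer for one hour. ADP was quantified by Transcreener competitive fluorescence polarization against an ADP calibration curve.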

[18] = target: Ubiquitin carboxyl-terminal hydrolase 1 (Homo sapiens) (UniProt O94782); experiment: Inhibitors of USP1/UAF1: Pilot qHTS (AID 504865); details: purified USP1/UAF1, Ub-rhodamine cleavage fluorescence; series mostly up to 54.9 µM; note: nearly all actives have a fitted effect of over 35% in size; note: potency is the fitted concentration of half-maximal effect;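 for activity change, negative = inhibition: rhodamine fluorescence freed from ubiquitin-rhodamine substrate followed over time; top concentration of the series differs between compounds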
Chain of Ubiquitin carboxyl-terminal hydrolase 1 (Homo sapiens) (O94782 whole entry, looked up): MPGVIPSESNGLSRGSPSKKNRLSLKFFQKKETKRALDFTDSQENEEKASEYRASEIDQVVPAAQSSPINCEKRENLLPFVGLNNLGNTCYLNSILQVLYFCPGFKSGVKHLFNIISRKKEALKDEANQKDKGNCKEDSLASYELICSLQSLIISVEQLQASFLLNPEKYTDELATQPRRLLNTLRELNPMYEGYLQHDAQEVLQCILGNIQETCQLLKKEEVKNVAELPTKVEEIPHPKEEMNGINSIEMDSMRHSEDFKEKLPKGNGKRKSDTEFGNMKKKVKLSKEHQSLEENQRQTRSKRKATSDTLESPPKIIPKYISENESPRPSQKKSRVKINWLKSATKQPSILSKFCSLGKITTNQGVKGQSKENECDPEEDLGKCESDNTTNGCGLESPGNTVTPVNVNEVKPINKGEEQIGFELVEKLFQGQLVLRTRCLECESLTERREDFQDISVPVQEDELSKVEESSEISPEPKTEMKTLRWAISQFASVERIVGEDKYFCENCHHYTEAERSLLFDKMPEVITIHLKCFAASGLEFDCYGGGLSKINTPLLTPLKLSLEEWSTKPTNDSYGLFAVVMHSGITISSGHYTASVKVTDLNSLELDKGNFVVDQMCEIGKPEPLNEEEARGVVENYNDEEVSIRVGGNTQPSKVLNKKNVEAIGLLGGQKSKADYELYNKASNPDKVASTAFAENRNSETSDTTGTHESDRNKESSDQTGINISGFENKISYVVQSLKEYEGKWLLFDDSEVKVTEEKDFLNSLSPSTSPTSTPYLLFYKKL
Outline: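 USP1/UAF1 complex (1nM) preincubated with compound 15 min at room temperature, then Ub-Rho substrate (150nM final) added. Fluorescence read kinetically at 480/540 nm, 6 reads every 60 seconds. Buffer: 50mM HEPES pH 7.8, 0.5mM EDTA, 0.1 mg/ml BSA, 1mM TCEP, 0.01% Tween-20.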

[19] = target: Rap guanine nucleotide exchange factor 4 (Homo sapiens) (UniProt Q8WZA2); experiment: Confirmatory qHTS for agonist of cAMP-regulated guanine nucleotide exchange factor 4 (EPAC2) (AID 1645884); details: EPAC2 GEF activity, Rap1B-BODIPY-GDP fluorescence; series mostly up to 154 µM;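 note: nucleotide exchange releases bodipy-GDP from Rap1 and this lowers its fluorescence; nearly all actives have a fitted effect of over 65% in size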

Compound | Potency [1] [µM] | activity change, negative = inhibition [2] [%] | Potency [3] | activity change, negative = inhibition [4] [%] | activity, negative = inhibition [5] [%] | Potency [6] [µM] | Potency [7] [µM] | Potency [8] | Potency [9] | Potency [10] | Potency [11] | outcome [12] | Potency [13] | Potency [14] | Potency [15] | Potency [16] | Potency [17] | Potency [18] | Potency [19]
COCCn1c(=O)c(-c2cc(F)cc(F)c2)nc2cnc(Nc3cccc(OC)c3)nc21 | > 11.4 | -16 | 2.51 µM (active) | -16.5 | -3.85 | > 9.22 | > 46 | inactive | inactive | 7.94 µM (active) | inactive | inactive | inactive | inactive | inactive |  |  |  | 
COC(=O)C1=C(C)NC(C)=C(C(=O)OCCSc2ccccc2)[C@@H]1C |  |  | 0.794 µM (active) |  |  | > 46 | > 46 |  |  |  | inactive | inactive | inactive | inactive |  |  |  |  | 
O=c1c(-c2cccs2)nc2cnc(Nc3ccccc3)nc2n1C[C@H]1CCCO1 |  | -12.9 | 2.51 µM (active) | -16.9 | 22.1 | > 9.22 | > 46 | inactive | inactive |  | inactive | inactive | inactive | inactive | inactive | inactive | inactive | inactive | 
COc1ccc(C(=O)N2CCC3(CCCN(c4cccc(-c5ccccc5)c4)C3)CC2)cc1 | > 11.4 | 11.7 |  |  | 1.07 |  | > 46 | inactive | inactive |  |  | inactive | inactive |  | inactive |  |  |  | 
N#C/C(=C\c1ccc(O)c(O)c1)C(=O)OCCc1cccs1 |  |  |  |  |  | > 46 | > 46 |  | inactive |  | inactive | inactive | 12.5 µM (active) | inactive |  |  |  |  | inactive
O=c1c(-c2ccc(F)c(F)c2)nc2cncnc2n1Cc1ccccc1Cl | > 11.4 | 4.57 | 5.01 µM (active) | -7.38 | 9.03 | > 9.22 | > 46 | inactive |  |  | inactive | inactive | inactive | inactive |  |  |  |  | inactive
O=C(c1csnn1)N1CCC2(CC1)CN(c1cccc(-c3ccccc3)c1)C2 |  | -15.1 | 12.6 µM (active) | -11.3 |  |  | > 46 | inactive | inactive |  | inactive | inactive |  | inactive |  |  |  |  | inactive
COc1ccccc1-c1ccc2ncnc(N(C)Cc3ccco3)c2c1 | > 11.4 | 10.4 |  | -26.4 | -6.49 | > 46 | > 46 | inactive |  |  |  | inactive |  | inactive | 39.3 µM (active) | 8.91 µM (active) | 2.82 µM (active) | inactive | inactive
O=C(CCCCCN1C(=O)c2cccc3cccc(c23)C1=O)NO |  |  |  |  |  |  |  |  |  |  |  | inactive |  |  |  |  |  |  | 
COc1cccc(Nc2ncc3nc(-c4cccs4)c(=O)n(-c4ccccc4)c3n2)c1 | > 11.4 | -24.2 | 3.16 µM (active) | -15.6 | 3.1 |  | > 46 | inactive | inactive |  | inactive | inactive | inactive | 70.6 µM (active) | inactive |  |  | 35.5 µM (active) | 
